In PubChem BioAssay (NCATS) one finds Potency data, which are given here for 20 compounds.

Molecules are shown by their SMILES. Records with an inconclusive call do not appear. Where a call stands in place of a potency, no number is given. Active and inactive are the calls of the source. Calls follow the shape of the dose curve; as a rule, active = well fitted inhibition curve with a large enough effect in the repeat runs; inconclusive = weak or mixed curves; inactive = no such curve, though single readings can be large or run the other way.
Potency is read from the fitted curve at half-maximal effect.

Chain of Cytochrome P450 2C9 (Homo sapiens) (P11712 whole entry, looked up): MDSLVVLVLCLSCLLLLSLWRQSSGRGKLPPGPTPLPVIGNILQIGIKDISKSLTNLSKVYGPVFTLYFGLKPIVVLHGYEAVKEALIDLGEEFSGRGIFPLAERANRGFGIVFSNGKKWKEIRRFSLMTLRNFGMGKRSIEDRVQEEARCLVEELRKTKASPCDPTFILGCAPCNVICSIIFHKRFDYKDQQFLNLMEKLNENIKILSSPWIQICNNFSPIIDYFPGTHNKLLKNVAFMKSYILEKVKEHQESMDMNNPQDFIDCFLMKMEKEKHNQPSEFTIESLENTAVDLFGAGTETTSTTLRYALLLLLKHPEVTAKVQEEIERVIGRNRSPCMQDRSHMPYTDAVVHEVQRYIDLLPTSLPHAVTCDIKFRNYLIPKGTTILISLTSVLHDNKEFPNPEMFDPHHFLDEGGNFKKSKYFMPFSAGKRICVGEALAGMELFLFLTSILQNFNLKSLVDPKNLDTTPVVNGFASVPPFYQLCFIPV

The experiment addresses Cytochrome P450 2C9 (Homo sapiens) (UniProt P11712). The experiment is described as follows: Cytochrome P450 family 2 subfamily C member 9 (CYP2C9) small molecule antagonists: luciferase biochemical (cell-free) qHTS assay (AID 1645842). Also: nearly all actives have a fitted effect of over 55% in size. To be noted: P450-Glo CYP2C9 enzyme assay, luciferin luminescence; series mostly up to 57.4 µM. In a few lines: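 Luminescence, after 20 min with luciferin detection reagent, reflected CYP2C9 turnover during a 1 h NADPH-driven reaction at 37C. Enzyme-substrate mix contained 0.4% bovine serum albumin and was preincubated with compound 10 min at room temperature.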
On the technique in general: In qHTS, concentration-response curves come from the screen itself.
Take `CCCC(=O)OCOC(=O)C1=C(C)NC(C)=C(C(=O)OC)C1c1cccc(Cl)c1Cl` (stereo not given): the Potency was 2.04 µM (active).
The result for `O=C(O)c1ccc(OCCN2CCCCC2)cc1` reads “inactive”; that for `CC(COc1ccccc1)NN` (stereo not given), 23.9 µM (active); that for `Cc1coc2ccccc2c1=O`, “inactive”.
With `C=CCOc1cc(Cl)ccc1C(=O)NCCN(CC)CC` the entry was “inactive”; with `CC(C)=CCC/C(C)=C/CC/C(C)=C/CCC(=O)OC/C=C(\C)CCC=C(C)C`, “inactive”.
The result for `CCn1ccc(NS(=O)(=O)c2ccc(N)cc2)nc1=O` reads “inactive”; that for `N#CSCC(=O)O`, “inactive”.
On to `O=C(Oc1ccccc1)c1cccc(C(=O)Oc2ccccc2)c1`, for which the Potency was 6.48 µM (active).
The result for `CC(=O)N[C@@H](CCC(N)=O)C(=O)O` reads “inactive”; that for `CCC1(c2cnc[nH]2)Cc2ccccc2C1`, 0.871 µM (active); that for `CCN1CCN(C(=O)N[C@@H](C(=O)N[C@@H]2C(=O)N3[C@@H]2SC(C)(C)[C@H]3C(=O)O)c2ccccc2)C(=O)C1=O`, “inactive”.
The result for `COC(=O)/C=C\C(=O)OC` reads “inactive”; that for `CCCC(CCC)(C(=O)OCC)C(=O)OCC`, “inactive”; that for `CCc1cc(S(=O)(=O)O)c2cc(C(C)C)cccc1-2`, “inactive”.
The result for `C1=CC2C3C=CC(C3)C2C1` (stereo not given) reads “inactive”; that for `COc1ccc(/C(C)=C/C(=O)O)c(OC)c1`, “inactive”; that for `O=C1c2ccccc2CCc2ccccc21`, “inactive”.
Consider `COc1cc(C=O)ccc1O`, for which the Potency result was “inactive”.
As to `COC(=O)c1cc(S(N)(=O)=O)ccc1OC`, the Potency result was “inactive”.
